A3A deaminase = inhibitors of human APOBEC3A DNA deaminase; P31941; recombinant A3A, FAM/TAMRA ssDNA deamination fluorescence; inhibition, % at 20 µM; 330,000 compounds, 0.41% hits; AID 493011;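 active means at least 40% inhibition at 20 µM here, with at most 30% in a related deaminase screen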;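 further: plate controls were A3A with DMSO for no effect and wells lacking A3A enzyme for full effect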
PHOSPHO1 inh = inhibitors of human PHOSPHO1 phosphatase; Q8TCT1; recombinant PHOSPHO1, absorbance phosphatase assay; inhibition, % at 13.3 µM; 290,000 compounds, 1.1% hits; AID 1565; in the data active means inhibition above about 60%
Target sequence (Q8TCT1 whole entry, looked up): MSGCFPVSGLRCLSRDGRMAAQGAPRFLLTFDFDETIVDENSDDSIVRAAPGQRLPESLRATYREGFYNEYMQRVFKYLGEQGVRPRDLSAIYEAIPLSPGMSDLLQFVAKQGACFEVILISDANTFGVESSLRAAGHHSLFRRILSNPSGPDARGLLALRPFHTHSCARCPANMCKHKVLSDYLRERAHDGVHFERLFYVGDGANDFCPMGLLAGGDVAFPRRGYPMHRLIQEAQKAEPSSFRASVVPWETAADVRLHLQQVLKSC
rCAG binder = r(CAG) repeat RNA binding | 370,000 compounds, 1.3% hits | inhibition, % at 3 µM | TO-PRO-1 dye displacement fluorescence;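 active means inhibition above the plate cutoff, the mean of all test compounds on that plate plus 3 SD, cut at about 35% in these data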;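 further: 0% = DMSO alone and 100% = 100 µM mitoxantrone as full dye displacement; higher means more dye released from RNA so lower well fluorescence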
A3G deaminase = blocks human APOBEC3G single-stranded DNA deamination. inhibition, % at 20 µM. recombinant A3G, ssDNA deamination FAM/TAMRA fluorescence. 330,000 compounds, 0.28% hits. Q9HC16;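 active means inhibition of at least 40% at 20 µM, with no more than 30% in the related APOBEC3A deaminase screen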;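 further: plate controls were DMSO wells with A3G for no effect and wells lacking A3G enzyme for full effect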
Target sequence (Q9HC16 whole entry, looked up): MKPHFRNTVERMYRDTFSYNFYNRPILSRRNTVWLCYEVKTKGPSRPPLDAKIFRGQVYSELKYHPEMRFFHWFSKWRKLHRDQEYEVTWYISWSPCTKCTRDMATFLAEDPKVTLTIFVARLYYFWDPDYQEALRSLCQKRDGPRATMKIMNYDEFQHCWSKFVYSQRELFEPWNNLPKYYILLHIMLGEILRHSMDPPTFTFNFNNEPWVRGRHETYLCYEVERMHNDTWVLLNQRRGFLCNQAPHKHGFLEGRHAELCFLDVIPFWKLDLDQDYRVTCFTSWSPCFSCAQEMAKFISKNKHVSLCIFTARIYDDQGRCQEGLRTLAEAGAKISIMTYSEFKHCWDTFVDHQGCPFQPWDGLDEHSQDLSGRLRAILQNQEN
ALR inh = blocks human ALR sulfhydryl oxidase activity. P55789. purified ALR, DTT oxidation, H2O2 HRP-luminol luminescence. inhibition, % (no concentration beside the values). 290,000 compounds, 3.8% hits. AID 485317;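 active means mean replicate inhibition above about 79%, with every replicate also reaching it, limit read from the data; inconclusive means only one of the two criteria met; inactive means mean below limit and not every replicate reaching it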
aDG glyco up = increases alpha dystroglycan glycosylation; activation, % at 10 µM; Pro5-aDG cells, alpha-DG glycosylation AlphaScreen (IIH6); 0% Pro5, 100% B10-LARGE cell signal; 360,000 compounds, 0.22% hits;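 active means activation of at least 8% versus controls, or a plate z-score of at least 8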;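 further: Pro5 are CHO cells carrying HIG-tagged alpha-DG that lacks glycosylation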
rCAG binder conf = r(CAG) RNA repeat binding, confirmation; TO-PRO-1 dye displacement fluorescence; inhibition, % at 3 µM; AID 652065; shares compounds with rCAG binder; 4,300 compounds, 70% hits;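 active means inhibition above a per-plate cutoff, the mean inhibition of sample wells plus 3 SD, cut at about 35% in these data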;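 further: loss of TO-PRO-1 fluorescence as compound displaces dye from 1x1 AA loop RNA; 0% = DMSO only wells and 100% = 100 µM mitoxantrone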
DNA CAG counter = disrupts DNA CAG TO-PRO-1 complex, flagging rCAG hits | shares compounds with rCAG binder | d(CAG) DNA oligo TO-PRO-1 dye displacement, fluorescence | inhibition, % at 3 µM | 4,300 compounds, 94% hits | AID 652068;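 active means inhibition above its plate's cutoff, the mean test-well inhibition plus 3 SD, cut at about 4.8% in these data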;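 further: 0% = DNA dye mix with DMSO and 100% = 100 µM mitoxantrone; hits displace the dye from DNA and so lower well fluorescence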
dCAG dye DR = DNA CAG dye complex inhibition, dose response counter-screen. shares compounds with rCAG binder. DNA CAG/GTC duplex TO-PRO-1 dye displacement fluorescence. IC50, µM. 250 compounds, 20% hits. AID 686960; in the data active means IC50 below about 10 µM
* hit, by the source's call; i = inactive; ? = inconclusive; / = no result given. A selection: hits, their analogues and other compounds. The true share with any hit is near 5.4%.

SMILES	A3A deaminase	PHOSPHO1 inh	rCAG binder	A3G deaminase	ALR inh	aDG glyco up	rCAG binder conf	DNA CAG counter	others
CCOc1ccc(NC(=S)NNC(=O)c2cc(Br)ccc2Cl)cc1	3.1	-77.0	37.8*	-5.9	?	-0.3	29.9	8.8*
COc1ccc2c(c1OC)C(=O)N1N=C(c3ccc(-c4ccccc4)cc3)CC21 (configuration not stated)	-4.5	-14.2	-3.3	-4.4	/	1.3	/	/
O=C(Nc1ccc(S(=O)(=O)Nc2nccs2)cc1)/C(=C/c1ccccc1Cl)NC(=O)c1ccccc1	0.1	3.0	77.9*	-2.0	0.6	-0.4	67.7*	34.6*
CCCCNC(=O)c1cc2c(-c3ccc(Cl)cc3)nn(C)c2s1	3.3	2.7	4.1	-0.8	35.8	0.2	/	/
CCC(=O)N1CCC1(C)C(=O)Nc1cc(OC)ccc1OC (configuration not stated)	/	/	-0.2	/	/	-0.1	/	/
COC(=O)C1=C(C)N(Cc2ccccc2C(F)(F)F)C(=NCC2CC2)NC1CCc1ccccc1 (configuration not stated)	/	/	8.2	/	/	/	/	/
Cc1cc(C)cc(Nc2nc3c([nH]2)c(=O)n(C)c(=O)n3C)c1	-4.5	27.4	58.3*	-6.9	8.4	1.2	18.1	12.5*
Cc1ccc([C@H]2C(C(=O)O)=CC[C@@H](c3cccs3)N2S(=O)(=O)c2ccc(C)cc2)cc1	-4.0	/	61.2*	-10.1	/	-0.4	47.7*	16.7*
CCc1ccc([C@H]2C(C(=O)O)=C[C@@H](C(C)(C)C)N2S(=O)(=O)c2ccc(C)cc2)cc1	-1.0	/	51.6*	-3.3	/	-0.1	49.2*	17.8*
CC[C@@H](C)[C@H](NC(=O)Cc1c(C)c2c(cc(C)c3c(C)c(C)oc32)oc1=O)C(=O)O	-4.0	9.7	35.2*	-6.0	74.1	0.0	32.5	5.7*
CO[C@@H]1[C@@H](OC(N)=O)[C@@H](O)[C@H](Oc2ccc3c(O)c(NC(=O)c4ccc(O)c(CC=C(C)C)c4)c(=O)oc3c2C)OC1(C)C	/	/	50.4*	/	/	0.0	56.3*	26.0*
COc1cc(NS(=O)(=O)c2ccc(NC(=O)/C(=C/c3ccccc3Cl)NC(=O)c3ccccc3)cc2)nc(OC)n1	2.6	-6.6	73.8*	0.1	0.6	0.1	78.7*	33.7*	dCAG dye DR=9.82*
CC(=O)Nc1ccc(S(=O)(=O)Nc2nc3ccccc3nc2Nc2ccc3ccccc3c2)cc1	-3.3	9.6	74.8*	-10.2	?	-0.3	93.3*	81.6*
COc1ccc(-n2c(SCC(=O)Nc3ccc(NC(C)=O)cc3)nc3ccccc3c2=O)cc1	-2.2	33.0	2.7	-8.0	/	0.0	/	/
CNc1ccc(Br)cc(C(=O)/C=C/c2ccc(OC)cc2)c1=O	23.6	-14.6	41.8*	16.4	54.5	-0.6	39.6*	15.2*
CCc1nnc(NS(=O)(=O)c2ccc(NC(=O)c3cccc([N+](=O)[O-])c3)cc2)s1	0.3	12.0	45.1*	3.5	2.7	-0.5	27.4	4.9*
CSc1cccc(NC(=O)Nc2nc3c(C)cccc3s2)c1	-6.8	-20.3	51.5*	-0.2	5.2	0.0	45.0*	34.1*
COc1ccc(/C=C2\SC(=S)N(C(C(=O)O)c3ccccc3)C2=O)c(OC)c1 (configuration not stated)	4.2	-40.7	79.1*	4.7	58.8	-0.1	79.5*	45.4*
CSc1nsc2nc(=O)c(/C=C3\C(C)=Nc4ccccc43)c(N)n12	/	53.0	41.9*	/	/	-0.3	24.9	4.7*
CNC(=O)c1c(NC(=O)c2ccco2)sc2c1CCC2	-2.9	27.4	3.2	-5.8	?	-0.1	/	/
COc1cc(OC)cc(C(=O)c2c(C)c(C#N)c3ccccn23)c1	1.8	36.0	-1.3	-5.8	/	0.0	/	/
COc1ccc(CNC(=O)c2cccc(S(=O)(=O)N3CCN(C)CC3)c2)cc1	-4.0	2.0	1.1	-9.3	-7.4	0.0	/	/
CCOC(=O)C(=O)Nc1ccccc1C(=O)OC	0.1	-7.1	-2.9	-5.3	4.5	-0.1	/	/
C=CCn1c(Cc2cccs2)nnc1SCC(=O)c1ccc2ccccc2c1	-1.2	53.4	9.2	-7.9	0.1	2.6	/	/
O=C(O)c1ccc2c(c1)S(=O)(=O)c1cc(N3CCN(c4cnccn4)CC3)ccc1C2=O	/	/	35.0*	/	/	-0.2	46.2*	14.3*
SMILES	A3A deaminase	PHOSPHO1 inh	rCAG binder	A3G deaminase	ALR inh	aDG glyco up	rCAG binder conf	DNA CAG counter	others
CCCC/C=C1/[C@@H](c2ccc(Cl)cc2)N(Cc2ccc3c(c2)OCO3)C2=N[C@@H](c3ccccc3)CC(=O)N21	/	/	2.1	/	/	/	/	/
O=C1NC(=Nc2ccccc2Cl)S/C1=C\c1cc([N+](=O)[O-])ccc1O	-4.3	28.7	82.4*	-6.0	46.1	0.2	69.3*	27.2*
COc1ccc(C=CC(=O)c2c(N)n(C)c(=O)n(C)c2=O)cc1	/	/	1.9	/	/	/	/	/
COc1cccc(NC(=O)Nc2nnc(Cc3ccccc3F)s2)c1	-0.5	28.4	39.6*	-4.8	-6.6	0.4	22.3	14.3*
Cc1nc2c(C)cccc2c(SC(=N)N)c1CC=C(Cl)Cl	-3.3	30.5	5.2	-3.2	8.3	-0.1	/	/
COc1ccc(/C=C2\SC(=S)N(N3CCOCC3)C2=O)c(OC)c1	-1.7	14.9	1.4	-1.9	-1.7	-0.1	/	/
CCOC(=O)N[C@@H](CC(C)C)C(=O)N1CCC[C@H]1C(=O)NCc1ccccc1	/	/	-1.0	/	/	/	/	/
Cc1ccccc1N1CCN(S(=O)(=O)c2ccc3c(c2)oc(=O)n3C)CC1	/	/	5.3	/	/	/	/	/
CCOC(=O)c1c(NS(C)(=O)=O)sc2c1CCC(C)C2 (configuration not stated)	-3.3	31.9	48.0*	-1.7	/	0.0	18.3	8.0*
CC(=O)Nc1ccc(NC(=O)CSc2nnc(-c3n[nH]c4c3CCC4)n2N)cc1	/	/	-2.4	/	/	/	/	/
O=C(Nc1ccc(-c2nc3ccccc3[nH]2)cc1)c1ccccc1NS(=O)(=O)c1ccc(F)cc1	-0.5	2.6	91.5*	-3.4	/	0.0	90.3*	70.3*
CS(=O)(=O)c1ccc2nc(NC(=O)c3cccc(NS(=O)(=O)c4ccc(F)c(F)c4)c3)sc2c1	-1.6	-6.0	59.3*	-12.2	1.0	-0.2	60.5*	24.6*
O=Nc1c(-c2c(O)[nH]c3cc(Br)ccc23)[nH]c2ccccc12	5.9	9.9	58.6*	7.1	3.0	-0.5	53.6*	35.6*
CCN(CC)C(=O)CSc1nc2nc(C)cc(C)c2c(=O)[nH]1	-0.6	-1.2	-4.3	-4.7	-7.0	0.0	/	/

High-throughput results deposited in PubChem by several laboratories.
